PubChem BioAssay (NCATS)
Inconclusive results are not listed. Entries that show only a call come without a potency. Activity calls are given as the source filed them. The call rests on the fitted dose curve; in most records, active means well fitted inhibition curve with a large enough effect; inconclusive means small, poorly fitted or top-dose-only effect; inactive means flat fitted curve, though single readings scatter.

Molecular target: Calcium and integrin-binding protein 1 (Homo sapiens) (UniProt Q99828)
Test: Primary qHTS for Identification of Calcium Integrin Binding Protein 1 (CIB1) Competitor (AID 1508620); further: top concentration of the series differs between compounds
Conditions: CIB1-GST / FITC-alphaIIb peptide fluorescence polarization; series mostly up to 114 µM
Summary of the method: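 Fluorescence polarization competition: GST-tagged CIB1 (1 uM final) preincubated with compound 15 min at room temperature, then FITC-labelled alphaIIb peptide (100 nM final) added. After 15 min at room temperature, polarization read at Ex 480/Em 540.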

Chain of Calcium and integrin-binding protein 1 (Homo sapiens) (Q99828 whole entry, looked up): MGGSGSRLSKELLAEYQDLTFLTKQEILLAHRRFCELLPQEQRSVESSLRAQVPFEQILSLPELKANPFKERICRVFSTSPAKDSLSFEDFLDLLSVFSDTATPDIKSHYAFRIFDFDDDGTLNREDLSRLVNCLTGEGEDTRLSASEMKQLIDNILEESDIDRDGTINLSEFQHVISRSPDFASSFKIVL

| Compound | Potency |
| --- | --- |
| COC(=O)c1sc2c(c1-c1nc3ccccc3s1)CCNC2 | inactive |
| COc1ccc(C2Nc3ccccc3C(=O)N2CCO)cc1COc1c(C)cc(NC(C)=O)cc1C (stereo not given) | inactive |
| COc1cccc(-c2nc(SC)nc3sc(C(=O)NC(C)(C)C)c(N)c23)c1 | inactive |
| O=C(O)c1ccc2c(c1)C(=O)N([C@@H](Cc1ccc(O)cc1)C(=O)O)C2=O | inactive |
| O=C1NS(=O)(=O)c2cc(Cl)ccc21 | inactive |
| O=C1c2ccccc2NC(c2ccc(-c3cccs3)o2)N1O (stereo not given) | inactive |
| Cc1cnc(-c2ccccc2N(C)C)nc1NCc1ccc(-c2cccnc2)cc1 | inactive |
| Cc1c(P(=S)(c2ccccc2)c2ccccc2)c2ccccc2n1Cc1ccccc1 | inactive |
| Brc1cnc2nc(SCc3cccnc3)[nH]c2c1 | inactive |
| O=C(Nc1ccccn1)c1sc2ccc([N+](=O)[O-])cc2c1Cl | inactive |
| NC(=O)c1c(NC(=O)C2CCCO2)sc2c1CCCC2 (stereo not given) | inactive |
| CC(=O)Nc1ccc(S(=O)(=O)N2CCN(S(=O)(=O)c3c(F)cccc3F)CC2)cc1 | inactive |
| Cc1ccc(-c2nc3ccccc3s2)cc1NC(=O)c1ccc(-c2cccc(Cl)c2)o1 | inactive |
| CC1=C(C(=O)Nc2nc3ccccc3s2)C(c2nn(C)cc2Cl)N=C(Nc2nc3ccccc3o2)N1 (stereo not given) | inactive |
| COc1ccccc1NS(=O)(=O)c1cc(NC(=O)c2ccccc2)ccc1N1CCCC1 | inactive |
| CN(Cc1ncc[nH]1)c1ncnc2ccc(-c3ccc4c(c3)OCO4)cc12 | inactive |
| N#Cc1c(-c2csc(-c3no[n+]([O-])c3C#N)c2)no[n+]1[O-] | inactive |
| COc1ccnc(NC(=S)N2CCN(c3ccc(Cl)cc3Cl)CC2)c1 | inactive |
| Cc1ccc(NS(=O)(=O)c2ccc3c(c2)CCC(C)(C)O3)cc1C | inactive |
| Cc1cnc(NC(=O)c2ccc(-c3cccc([N+](=O)[O-])c3)o2)s1 | inactive |

| Compound | Potency |
| --- | --- |
| CCOC(=O)c1cccc(NC(=O)Nc2nnc(-c3ccncc3)s2)c1 | inactive |
| CCOC(=O)c1ccc(-n2cnc3c(c2=N)C(c2cccc(OC)c2)c2c(ccc4ccccc24)O3)cc1 (stereo not given) | inactive |
| COc1ccc(CNc2ccc(-c3nc4ccccc4[nH]3)cc2)cc1OC | inactive |
| COc1ccc(NC(=O)c2cccnc2C)cc1S(=O)(=O)Nc1ccc(Br)cc1 | inactive |
| CCc1ccc(NC(=O)c2cnn3c(C)cc(C)nc23)cc1 | inactive |
| N#Cc1c(-c2ccc(Cl)c([N+](=O)[O-])c2)no[n+]1[O-] | inactive |
| COc1ccc([S+](=O)([O-])N2CCCN([S+](=O)([O-])c3ccc(OC)c(NC(C)=O)c3)CC2)cc1NC(C)=O | inactive |
| COc1cccc(-c2ccc3ncnc(NCc4cc(C)cs4)c3c2)c1 | inactive |
| O=C1CCCC2=C1C(c1[nH]ncc1Cl)NC(=NCCc1cccnc1)N2 (stereo not given) | inactive |
| C#CCCC(=O)Nc1sc2c(c1-c1nc3ccccc3s1)CCNC2 | inactive |
| CCN(Cc1sccc1C)c1ncnc2ccc(-c3ccc4c(c3)OCO4)cc12 | inactive |
| O=C(Nc1ncc(Cc2ccc(C(F)(F)F)cc2)s1)c1cnc(-c2ccccc2)[nH]1 | inactive |
| COc1cccc(C2c3c(ncn(-c4ccccc4OC)c3=N)Oc3ccc4ccccc4c32)c1 (stereo not given) | inactive |
| Cc1cc(NC(=O)Nc2nnc(-c3cccnc3)s2)ccc1Br | inactive |
| CC(=O)Nc1sc2c(c1-c1ccc(Cl)cc1)CCNC2 | inactive |
| COc1cccc(NC(=O)C(OC(=O)CNC(=O)c2ccccc2)c2ccccc2)c1 (stereo not given) | inactive |
| COc1ccc(C2c3c(ncn(CCN4CCOCC4)c3=N)Oc3ccc4ccccc4c32)cc1OC (stereo not given) | inactive |
| O=C(Nc1cc(C(F)(F)F)ccc1Cl)[C@H](O)CCc1ccccc1 | inactive |
| O=c1c2ccccc2nc2sc(Nc3cccc(N4CCNCC4)c3)nn12 | inactive |
| O=C(COC(=O)CNC(=O)c1ccccc1Cl)Nc1ccccc1Cl | inactive |
